Measured values as given in PubChem BioAssay (Tox21).
Records with an inconclusive call do not appear. Active and inactive are the calls of the source. Unless noted, calls follow the shape of the dose curve; as a rule, active = well fitted curve in the direction sought with a large enough effect in the repeat runs; inconclusive = weak or mixed curves; inactive = no such curve, though single readings can be large; an effect the other way counts as inactive or inconclusive.

What was measured:
[1] = biological target: Estrogen receptor beta (Homo sapiens) (UniProt Q92731); experiment: qHTS assay to identify small molecule agonists of the estrogen receptor beta (ER-beta) signaling pathway (AID 1259377; active = well fitted activation curve with a large enough effect in the signal ratio in the repeat runs, not every such curve was filed as active; the % refers to the signal ratio)
Chain of Estrogen receptor beta (Homo sapiens) (Q92731 whole entry, looked up): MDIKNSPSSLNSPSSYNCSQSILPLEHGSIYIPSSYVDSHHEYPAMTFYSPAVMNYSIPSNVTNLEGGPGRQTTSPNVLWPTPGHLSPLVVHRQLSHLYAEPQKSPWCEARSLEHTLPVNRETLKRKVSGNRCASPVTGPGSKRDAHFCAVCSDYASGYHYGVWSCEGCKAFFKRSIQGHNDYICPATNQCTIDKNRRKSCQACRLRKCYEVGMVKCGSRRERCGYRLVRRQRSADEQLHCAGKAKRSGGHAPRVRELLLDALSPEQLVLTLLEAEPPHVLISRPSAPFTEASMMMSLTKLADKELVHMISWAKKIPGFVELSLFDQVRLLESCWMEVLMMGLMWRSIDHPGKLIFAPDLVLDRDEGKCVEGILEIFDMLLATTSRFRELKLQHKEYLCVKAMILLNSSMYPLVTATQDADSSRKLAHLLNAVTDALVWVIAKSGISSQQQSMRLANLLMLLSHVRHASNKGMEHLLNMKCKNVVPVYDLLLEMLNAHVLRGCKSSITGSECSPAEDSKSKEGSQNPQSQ
Summary of the method: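 HEK293T ER-beta-UAS-bla; 2% charcoal-stripped FBS; cells pre-incubated 6 hr, compound 16 hr, 37C/5% CO2; LiveBLAzer B/G FRET substrate 2 h RT; fluorescence intensity read.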

[2] = biological target: Estrogen receptor beta (Homo sapiens) (UniProt Q92731); experiment: qHTS assay to identify small molecule antagonists of the estrogen receptor beta (ER-beta) signaling pathway (AID 1259378; active = well fitted inhibition curve with a large enough effect in the signal ratio in the repeat runs, not every such curve was filed as active; the % refers to the signal ratio)
Summary of the method: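 ER-beta-UAS-bla HEK293T (GripTite) cells in 2% charcoal-stripped FBS medium were preincubated 6 hr at 37C, dosed with compound, then stimulated with 1 nM E2 (final) for 16 hr; beta-lactamase reporter read by B/G FRET fluorescence after 2 hr substrate loading.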

[3] = qHTS assay to identify small molecule agonists of the androgen receptor (AR) signaling pathway in the presence of an antagonist - cell viability counter screen (AID 1259379);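 also: MDA-kb2 human breast cancer cells carrying an MMTV luciferase reporter; series mostly up to about 92 µM; nearly all actives have a fitted effect of over 25% in size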
Summary of the method: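 MDA-kb2 cells (MMTV-luciferase, AR/GR), 3,000/well, 5 h attachment, then 3.0 µM nilutamide (final) and compounds at 15 concentrations. Viability by CellTiter-Fluor fluorescence after 16 h at 37 °C, 0% CO2, in the reporter wells.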

[4] = qHTS assay to identify small molecule agonists of the estrogen receptor beta (ER-beta) signaling pathway - cell viability counter screen (AID 1259380); also: nearly all actives have a fitted effect of over 30% in size
Summary of the method: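 ER-beta-UAS-bla HEK293T cells in medium with 2% charcoal-stripped FBS, pre-incubated 6 hr, then treated 16 hr at 37C. Cytotoxicity read in the same wells by CellTiter-Glo luminescence after 30 min at room temperature.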

[5] = qHTS assay to identify small molecule antagonists of the estrogen receptor beta (ER-beta) signaling pathway - cell viability counter screen (AID 1259382); also: series mostly up to about 92 µM; nearly all actives have a fitted effect of over 55% in size
Summary of the method: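 ER-beta-UAS-bla HEK293T cells in 2% charcoal-stripped FBS medium, treated with compound plus 1 nM 17-beta-estradiol for 16 h at 37C. Viability read by CellTiter-Glo luminescence after 30 min at room temperature in the same wells.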

[6] = qHTS assay to identify small molecule agonists or antagonists of the thyroid stimulating hormone receptor (TSHR) signaling pathway - wild type cell line counter screen (AID 1259384; calls by dose curve)
Summary of the method: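 Wild-type HEK293 cells were plated 18 h at 37 C/5% CO2, pin-dosed with compound plus Ro20-1724 medium, held 30 min at room temperature, then given cAMP-d2 and anti-cAMP-cryptate; fluorescence was read after 1 h. Fifteen concentrations, triplicate.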

[7] = biological target: Thyrotropin receptor (Homo sapiens) (UniProt P16473); experiment: qHTS assay to identify small molecule antagonists of the thyroid stimulating hormone receptor (TSHR) signaling pathway (AID 1259385; calls by dose curve; also: nearly all actives have a fitted effect of over 20% in size)
Chain of Thyrotropin receptor (Homo sapiens) (P16473 whole entry, looked up): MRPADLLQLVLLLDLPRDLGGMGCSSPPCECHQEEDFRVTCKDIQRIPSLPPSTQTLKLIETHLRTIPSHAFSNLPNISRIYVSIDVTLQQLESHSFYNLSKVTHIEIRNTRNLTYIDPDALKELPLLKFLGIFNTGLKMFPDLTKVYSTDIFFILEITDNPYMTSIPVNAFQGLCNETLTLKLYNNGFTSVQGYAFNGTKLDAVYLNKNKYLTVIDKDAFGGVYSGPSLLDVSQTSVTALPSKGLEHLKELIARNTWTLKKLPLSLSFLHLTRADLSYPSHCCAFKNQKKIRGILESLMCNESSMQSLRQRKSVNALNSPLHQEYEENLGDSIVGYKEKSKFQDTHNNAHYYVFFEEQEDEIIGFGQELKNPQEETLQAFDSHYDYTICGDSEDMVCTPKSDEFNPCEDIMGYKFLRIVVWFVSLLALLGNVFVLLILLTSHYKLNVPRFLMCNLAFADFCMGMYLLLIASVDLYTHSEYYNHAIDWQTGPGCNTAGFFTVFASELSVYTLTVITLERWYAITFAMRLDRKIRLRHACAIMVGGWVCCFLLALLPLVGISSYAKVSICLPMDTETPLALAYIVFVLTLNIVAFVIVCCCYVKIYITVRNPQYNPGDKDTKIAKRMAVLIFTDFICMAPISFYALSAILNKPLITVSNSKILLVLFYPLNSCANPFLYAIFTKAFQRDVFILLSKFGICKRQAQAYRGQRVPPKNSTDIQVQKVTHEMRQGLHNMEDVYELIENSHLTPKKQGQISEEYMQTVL
Summary of the method: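 TSHR-HEK293 cells were plated and held 18 h at 37C/5% CO2, then given compound plus Ro20-1724 and stimulated with TSH at 1.5 ng/mL final. After 30 min at room temperature, cAMP was detected with cAMP-d2/anti-cAMP-cryptate (1 h) by fluorescence.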

[8] = qHTS assay to identify small molecule agonists of the estrogen receptor alpha (ER-alpha) signaling pathway in the presence of an antagonist - cell viability counter screen (AID 1259386);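 also: series mostly up to about 92 µM; cells exposed to compounds for 22 h at 37 °C before the viability read; nearly all actives have a fitted effect of over 30% in size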
Summary of the method: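 Cell viability in VM7Luc4E2 cells (endogenous full-length ER-alpha) measured by CellTiter-Fluor fluorescence in the same wells as the luciferase screen. Cells pre-cultured 5 days in charcoal-stripped serum, then treated 22 h with compounds at 15 concentrations plus 10.0nM ICI-182,780.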

[9] = biological target: Androgen receptor (Homo sapiens) (UniProt P10275); experiment: qHTS assay to identify small molecule agonists of the androgen receptor (AR) signaling pathway in the presence of an antagonist (AID 1259381; calls by dose curve; also: nearly all actives have a fitted effect of over 15% in size)
Chain of Androgen receptor (Homo sapiens) (P10275 whole entry, looked up): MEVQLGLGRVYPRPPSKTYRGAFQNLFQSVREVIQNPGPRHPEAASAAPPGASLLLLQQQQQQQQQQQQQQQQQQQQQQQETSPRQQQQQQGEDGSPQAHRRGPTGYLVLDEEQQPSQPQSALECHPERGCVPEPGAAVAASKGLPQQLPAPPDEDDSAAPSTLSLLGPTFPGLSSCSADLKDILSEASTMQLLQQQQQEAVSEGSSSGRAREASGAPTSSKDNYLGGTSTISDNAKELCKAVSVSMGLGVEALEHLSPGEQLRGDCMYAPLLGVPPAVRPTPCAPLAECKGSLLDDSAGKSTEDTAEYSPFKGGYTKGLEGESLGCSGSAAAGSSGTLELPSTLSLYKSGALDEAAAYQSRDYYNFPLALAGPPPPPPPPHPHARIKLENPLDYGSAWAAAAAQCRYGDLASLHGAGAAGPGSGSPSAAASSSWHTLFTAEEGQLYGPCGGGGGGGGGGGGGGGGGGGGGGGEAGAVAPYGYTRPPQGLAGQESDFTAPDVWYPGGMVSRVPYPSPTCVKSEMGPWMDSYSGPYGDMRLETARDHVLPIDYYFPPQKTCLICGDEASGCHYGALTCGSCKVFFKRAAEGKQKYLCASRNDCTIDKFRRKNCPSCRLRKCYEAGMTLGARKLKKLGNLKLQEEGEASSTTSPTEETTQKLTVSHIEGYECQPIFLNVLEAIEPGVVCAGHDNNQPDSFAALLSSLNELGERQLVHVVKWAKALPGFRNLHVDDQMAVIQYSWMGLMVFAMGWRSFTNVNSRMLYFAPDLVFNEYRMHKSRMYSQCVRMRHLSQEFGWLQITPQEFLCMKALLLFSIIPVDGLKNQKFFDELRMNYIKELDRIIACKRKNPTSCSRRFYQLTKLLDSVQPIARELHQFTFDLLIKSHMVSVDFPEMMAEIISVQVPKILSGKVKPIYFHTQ
Summary of the method: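 MDA-kb2 cells carrying MMTV-luciferase (AR/GR responsive), 3,000 cells/well, co-treated with 3.0 uM nilutamide final. Compounds at 15 concentrations, 16 hr at 37C without CO2. Luciferase luminescence read after 30 min with ONE-Glo.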

[10] = biological target: Estrogen receptor (Homo sapiens) (UniProt P03372); experiment: qHTS assay to identify small molecule agonists of the estrogen receptor alpha (ER-alpha) signaling pathway in the presence of an antagonist (AID 1259383; calls by dose curve; also: top concentration of the series differs between compounds; nearly all actives have a fitted effect of over 15% in size)
Chain of Estrogen receptor (Homo sapiens) (P03372 whole entry, looked up): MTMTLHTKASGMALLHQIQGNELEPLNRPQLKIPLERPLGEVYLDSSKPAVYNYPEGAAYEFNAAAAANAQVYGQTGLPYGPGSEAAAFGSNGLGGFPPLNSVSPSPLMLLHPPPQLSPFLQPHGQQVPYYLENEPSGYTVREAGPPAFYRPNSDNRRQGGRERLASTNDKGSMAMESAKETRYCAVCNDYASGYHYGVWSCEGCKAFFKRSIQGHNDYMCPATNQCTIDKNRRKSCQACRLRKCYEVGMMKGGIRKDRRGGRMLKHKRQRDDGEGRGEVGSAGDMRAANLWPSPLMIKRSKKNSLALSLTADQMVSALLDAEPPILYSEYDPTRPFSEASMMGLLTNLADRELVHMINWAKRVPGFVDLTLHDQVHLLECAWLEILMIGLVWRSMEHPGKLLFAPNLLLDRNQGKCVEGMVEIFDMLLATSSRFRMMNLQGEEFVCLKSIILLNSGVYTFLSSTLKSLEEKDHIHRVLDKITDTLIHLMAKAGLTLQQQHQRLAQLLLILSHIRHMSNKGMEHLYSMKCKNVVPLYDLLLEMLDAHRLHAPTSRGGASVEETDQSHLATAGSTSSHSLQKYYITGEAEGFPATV
Summary of the method: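 VM7Luc4E2 cells express endogenous full-length ER-alpha with an ERE-luciferase reporter and were hormone-deprived for 5 days. Compounds at 15 concentrations were added with 10.0nM ICI-182,780 for 22hr at 37C. Luminescence was read with ONE-Glo.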
% is scaled to controls: 0 for no effect and ±100 for the full control effect.

CC1(C)CC(=O)CC(C)(C)N1
inactive: Potency [1] | Potency [2] | Potency [3] | Potency [4] | Potency [5] | outcome [6] | Potency [7] | Potency [8]

O=C(O)c1ccccc1[N+](=O)[O-]
inactive: Potency [1] | Potency [2] | Potency [3] | Potency [4] | Potency [5] | outcome [6] | Potency [7] | Potency [8]

N#C[C@@H]1CC(F)(F)CN1C(=O)CNC1CC2CCC(C1)N2c1ncccn1 (some centres undefined)
inactive: Potency [1] | Potency [2] | Potency [3] | Potency [4] | Potency [9] | Potency [5] | Potency [10] | Potency [7] | Potency [8]

CC(C)(C)NCC(O)COc1ccc(NC(=O)NC2CCCCC2)cc1 (centres undefined)
inactive: Potency [1] | Potency [2] | Potency [3] | Potency [4] | Potency [5] | Potency [10] | outcome [6] | Potency [7] | Potency [8]

CC(C)Cc1nccs1
inactive: Potency [1] | Potency [2] | Potency [3] | Potency [4] | Potency [5] | outcome [6] | Potency [7] | Potency [8]

CCOc1ccc2c(c1)C(C)CC(C)(C)N2 (centres undefined)
inactive: Potency [1] | Potency [2] | Potency [3] | Potency [4] | Potency [9] | outcome [6] | Potency [7] | Potency [8]

C=C(C)C(=O)OCCCCCCCCCCOC(=O)C(=C)C
inactive: Potency [1] | Potency [2] | Potency [3] | Potency [4] | Potency [5] | outcome [6] | Potency [7] | Potency [8]

FC(F)(Cl)C(F)(Cl)Cl
inactive: Potency [1] | Potency [2] | Potency [3] | Potency [4] | Potency [9] | Potency [10] | outcome [6] | Potency [7] | Potency [8]

Nc1ccc(F)cc1F
inactive: Potency [1] | Potency [2] | Potency [3] | Potency [4] | Potency [9] | Potency [5] | Potency [10] | outcome [6] | Potency [7] | Potency [8]

CCCCCCCCCCCCCCCCCCCl
inactive: activation [1] -3.3% [at 8.39 µM] | activity, negative = inhibition [2] 21.3% [at 8.39 µM] | activity change, negative = cytotoxicity [3] 1.57% [at 8.39 µM] | activity change, negative = cytotoxicity [4] 2.61% [at 8.39 µM] | activity change, negative = cytotoxicity [5] -0.0396% [at 8.39 µM] | activation [10] 0.705% [at 8.39 µM] | cAMP activity change [6] -0.012% [at 8.39 µM] | activity change, negative = inhibition [7] 0.518% [at 8.39 µM] | activity change, negative = cytotoxicity [8] -0.0193% [at 8.39 µM]

COc1ccc(/C=C/c2cc(OC)cc(=O)o2)cc1
inactive: Potency [1] | Potency [2] | Potency [3] | Potency [4] | Potency [5] | Potency [10] | Potency [8]

O=C(O)c1ccc(O)c(O)c1
inactive: Potency [1] | Potency [2] | Potency [3] | Potency [4] | Potency [9] | Potency [10] | outcome [6] | Potency [7] | Potency [8]

CC(=O)c1ccc(Cl)c(Cl)c1Cl
inactive: Potency [1] | Potency [2] | Potency [3] | Potency [4] | Potency [5] | Potency [10] | outcome [6] | Potency [7] | Potency [8]

Cc1c(-c2cccnc2)c2ccccc2n1CCCCC(=O)O
inactive: Potency [1] | Potency [2] | Potency [3] | Potency [4] | Potency [5] | outcome [6] | Potency [7] | Potency [8]

C=Cc1ccc(C=C)cc1
inactive: Potency [1] | Potency [2] | Potency [3] | Potency [4] | Potency [5] | Potency [10] | outcome [6] | Potency [7] | Potency [8]

COC(=O)/C=C/C(C)=C\C=C\C(C)=C\C=C\C=C(C)\C=C\C=C(C)\C=C\C(=O)O
inactive: Potency [1] | Potency [2] | Potency [4] | Potency [9] | Potency [5] | Potency [10] | outcome [6] | Potency [7] | Potency [8]

CCCCCCCCCCCCN1CCOCC1
inactive: Potency [1] | Potency [2] | Potency [3] | Potency [5] | Potency [10] | outcome [6] | Potency [7] | Potency [8]

S=c1[nH][nH]c(=S)s1
inactive: Potency [1] | Potency [2] | Potency [3] | Potency [4] | Potency [10] | outcome [6] | Potency [8]

O=Cc1ccc(Cl)c([N+](=O)[O-])c1
inactive: Potency [1] | Potency [2] | Potency [3] | Potency [4] | Potency [10] | outcome [6] | Potency [7] | Potency [8]

CC(=O)OCC(=O)[C@@]1(O)CC[C@H]2[C@@H]3CCC4=CC(=O)C=C[C@]4(C)[C@@]3(F)[C@@H](O)C[C@@]21C
inactive: Potency [1] | Potency [2] | Potency [3] | Potency [4] | outcome [6] | Potency [7] | Potency [8]

Cc1nc(C)c(C)nc1C
inactive: Potency [1] | Potency [2] | Potency [4] | Potency [9] | Potency [5] | outcome [6] | Potency [7] | Potency [8]

C(/C=C/C=C/Nc1ccccc1)=Nc1ccccc1
inactive: Potency [1] | Potency [2] | Potency [3] | Potency [4] | Potency [5] | Potency [8]

Cc1cc(N)n(-c2ccccc2)n1
inactive: Potency [1] | Potency [2] | Potency [3] | Potency [4] | Potency [5] | outcome [6] | Potency [7] | Potency [8]

CCCC(=O)OCc1ccccc1
inactive: Potency [1] | Potency [2] | Potency [3] | Potency [4] | outcome [6] | Potency [7] | Potency [8]

CC(CN=Cc1ccccc1O)N=Cc1ccccc1O (centres undefined)
inactive: Potency [1] | Potency [2] | Potency [3] | Potency [4] | Potency [5] | outcome [6] | Potency [7] | Potency [8]

CCOC(C)OCC
inactive: Potency [1] | Potency [2] | Potency [3] | Potency [4] | Potency [8]
